PubChem BioAssay

biological target: PEG-3 (UniProt Q6IN02); experiment: Peg3 promoter luciferase inhibitors, potency, dose response, cell-based, HeLa, CREF/GAPDH counter-screen panel (AID 624167); settings: HeLa PEG-Prom luciferase reporter, overnight, CREF/GAPDH counter-screens; run 1, dose range 1, at 100 µM (top of the series)
Sequence (Q6IN02 whole entry, looked up): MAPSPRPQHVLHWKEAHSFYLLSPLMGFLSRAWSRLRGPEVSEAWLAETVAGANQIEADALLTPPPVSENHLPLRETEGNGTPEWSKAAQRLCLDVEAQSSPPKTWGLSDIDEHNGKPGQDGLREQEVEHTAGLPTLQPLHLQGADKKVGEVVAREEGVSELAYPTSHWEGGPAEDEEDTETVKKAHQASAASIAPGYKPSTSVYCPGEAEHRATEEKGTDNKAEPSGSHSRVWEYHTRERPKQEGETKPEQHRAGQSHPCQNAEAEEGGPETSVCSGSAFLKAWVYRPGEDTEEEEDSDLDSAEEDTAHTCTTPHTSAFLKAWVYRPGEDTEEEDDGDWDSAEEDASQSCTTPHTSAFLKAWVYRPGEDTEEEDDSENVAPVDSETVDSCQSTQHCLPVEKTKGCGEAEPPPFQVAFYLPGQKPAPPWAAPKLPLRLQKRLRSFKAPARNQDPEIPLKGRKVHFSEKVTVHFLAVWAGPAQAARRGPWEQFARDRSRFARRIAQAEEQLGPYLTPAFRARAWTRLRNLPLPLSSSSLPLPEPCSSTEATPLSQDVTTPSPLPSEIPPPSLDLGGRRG

Row | SMILES | inhibition [%]
1 | CCOC(=O)c1c(-n2c(C)cc(C=C3C(=O)NC(=S)NC3=O)c2C)sc2c1CCCC2 | 96.7
2 | O=c1c2ccccc2nc(CSc2ncnc3nc[nH]c23)n1-c1ccc(Cl)c(Cl)c1 | -43.1
3 | Cc1ccccc1CN1Cc2cnnn2-c2ccccc2C1C#N (centres undefined) | 99.2
4 | CC1=CC2OC3CC4OC(=O)C=CC=CC(C(C)O)OCC(O)C(C)CC(=O)OCC2(CC1O)C4(C)C31CO1 (centres undefined) | 101
5 | O=[N+]([O-])c1cc(F)c(N2CCCCCC2)cc1N1CCNCC1 | 99.4
6 | c1ccc(-c2cc(-c3ccccc3)[n+](-c3ccccc3)c(-c3ccccc3)c2)cc1 | 98.2
7 | CC(=O)OC1CC[C@]2(C#N)[C@H]3CC[C@]4(C)[C@H](C5C=CC(=O)O5)CCC4(O)C3CCC2(O)C1 (some centres undefined) | 98.6
8 | O=Cc1cn(Cc2cccc(F)c2)c2ccccc12 | 50.1
9 | COC(COC(N)=O)C1=C(N2CC2)C(=O)C(C)=C(N2CC2)C1=O (centres undefined) | 102
10 | C[C@@H]1C[C@@H]([C@H](O)CC2CC(=O)NC(=O)C2)C(=O)[C@@H](C)C1 | 98
11 | CCC(c1nnnn1-c1ccc2c(c1)OCCO2)N1CCC(n2c(=O)[nH]c3ccccc32)CC1 (centres undefined) | 101
12 | CCN(CCCl)c1cc(CN(C)C)cc(NC(=O)c2ccc(C(=O)Nc3cc(CN(C)C)cc(N(CC)CCCl)c3)cc2)c1 | 100
13 | CC(=O)OC(C)(C)/C=C/C(=O)C(C)(O)C1[C@H](O)C[C@@]2(C)C3CC=C4C(CC[C@@H](O)C4(C)C)[C@]3(CO)C(=O)C[C@]12C (some centres undefined) | 102
14 | O=Cc1cn(Cc2ccc(Br)cc2)c2ccccc12 | 41.6

biological target: PEG-3 (UniProt Q6IN02); experiment: as above; settings: HeLa PEG-Prom luciferase reporter, overnight, CREF/GAPDH counter-screens; run 2, dose range 1, at 100 µM (top of the series)

Row | SMILES | inhibition [%]
15 | CC1=CC2/C=C(\C)CCC(O)C(O)/C=C/C(=O)C23C(=O)NC(CC(C)C)C3C1C (centres undefined) | 101
16 | C=Cc1cc(OC)c2c(c1)c(=O)oc1c2cc(OC)c2c(O)ccc(C3OC(C)C(O)C(C)(O)C3O)c21 (centres undefined) | 102
17 | COc1cccc(C2CC3C(=O)C=CC2N3Cc2ccccc2)c1 (centres undefined) | 100
18 | CC(C)(C)n1nnnc1C(CCc1ccccc1)N1CCC(n2c(=O)[nH]c3ccccc32)CC1 (centres undefined) | 92.6
19 | COc1cc2nc(CN3CC=C(c4ccccc4)CC3)[nH]c(=O)c2cc1OC | 45.3
20 | CCN(CC)C(=O)c1ccc(NC(=O)Nc2ccccc2F)cc1 | 93.2
21 | O=Cc1cn(Cc2ccc(F)cc2)c2ccccc12 | 60.7
22 | Cc1ccc(S(=O)(=O)c2nc(-c3ccccc3Cl)oc2N(C)C2CCN(C)CC2)cc1 | 101
23 | CC(=O)OC1(C)CC(C)C(=O)C(C(O)CC2CC(=O)NC(=O)C2)C1 (centres undefined) | 94.4
24 | CCC1(OC(=O)CN)C(=O)OCc2c1cc1n(c2=O)Cc2cc3ccccc3nc2-1 (centres undefined) | 96.5
25 | C[C@@H]1O[C@@H](O[C@@H]2C=C3CCC4C(CC[C@]5(C)[C@@H](c6ccc(=O)oc6)CC[C@]45O)[C@@]3(C)CC2)[C@H](O)[C@H](O)[C@H]1O (some centres undefined) | 98.5
26 | COc1ccc(-n2nnnc2C(C2CC2)N2CCC(n3c(=O)[nH]c4ccccc43)CC2)cc1 (centres undefined) | 95.7
27 | N#Cc1ccc(Cn2cc(C=O)c3ccccc32)cc1 | 42.5
28 | O=C1NC2C(=CC(O)C(O)C2O)c2cc3c(c(O)c21)OCO3 (centres undefined) | 94.9
29 | O=Cc1cn(Cc2ccc([N+](=O)[O-])cc2)c2ccccc12 | 29.8
30 | CC[C@@H](O)C[C@H]1CCC[C@@]2(C[C@@H]3OC(=O)/C=C/[C@@](C)(O)[C@@H](O)[C@H](C)[C@@H](O)[C@H](OC4CCC(N(C)C)C(C)O4)[C@@H](O)[C@](C)(O)CCCCC/C=C/[C@@H]4CC(C)(C)O[C@@]4(O)C[C@H](O2)[C@H]3C)O1 (some centres undefined) | 98.9
31 | CCOC(=O)c1c(-n2c(C)cc(C=C3C(=O)NC(=S)NC3=O)c2C)sc2c1CCCC2 | 101
32 | O=c1c2ccccc2nc(CSc2ncnc3nc[nH]c23)n1-c1ccc(Cl)c(Cl)c1 | 33.8
33 | Cc1ccccc1CN1Cc2cnnn2-c2ccccc2C1C#N (centres undefined) | 98.3
34 | CC1=CC2OC3CC4OC(=O)C=CC=CC(C(C)O)OCC(O)C(C)CC(=O)OCC2(CC1O)C4(C)C31CO1 (centres undefined) | 99.3
35 | O=[N+]([O-])c1cc(F)c(N2CCCCCC2)cc1N1CCNCC1 | 101
36 | c1ccc(-c2cc(-c3ccccc3)[n+](-c3ccccc3)c(-c3ccccc3)c2)cc1 | 99.1
37 | CC(=O)OC1CC[C@]2(C#N)[C@H]3CC[C@]4(C)[C@H](C5C=CC(=O)O5)CCC4(O)C3CCC2(O)C1 (some centres undefined) | 99.5
38 | O=Cc1cn(Cc2cccc(F)c2)c2ccccc12 | 75.9
39 | COC(COC(N)=O)C1=C(N2CC2)C(=O)C(C)=C(N2CC2)C1=O (centres undefined) | 101
40 | C[C@@H]1C[C@@H]([C@H](O)CC2CC(=O)NC(=O)C2)C(=O)[C@@H](C)C1 | 101
41 | CCC(c1nnnn1-c1ccc2c(c1)OCCO2)N1CCC(n2c(=O)[nH]c3ccccc32)CC1 (centres undefined) | 102
42 | CCN(CCCl)c1cc(CN(C)C)cc(NC(=O)c2ccc(C(=O)Nc3cc(CN(C)C)cc(N(CC)CCCl)c3)cc2)c1 | 101
43 | CC(=O)OC(C)(C)/C=C/C(=O)C(C)(O)C1[C@H](O)C[C@@]2(C)C3CC=C4C(CC[C@@H](O)C4(C)C)[C@]3(CO)C(=O)C[C@]12C (some centres undefined) | 101
44 | O=Cc1cn(Cc2ccc(Br)cc2)c2ccccc12 | 72.9
